The values below come from PubChem BioAssay.

For test [1], the target named is Tumor necrosis factor receptor superfamily member 10B (Homo sapiens) (UniProt O14763). Briefly: viability loss of caspase-8 NB7 cells with TRAIL – with/without TRAIL, luminescence panel, confirmation (AID 651596). The note with it: NB7 neuroblastoma + caspase-8, TRAIL sensitization, NB7 Caspase-8, with TRAIL, mean of runs, at 10 µM, stronger effect = higher value.
Test in test [2]: as above
The note with it: NB7 neuroblastoma + caspase-8, without TRAIL, NB7 Caspase-8, without TRAIL, mean of runs, at 10 µM.

The target of test [3] is Tumor necrosis factor receptor superfamily member 10B (Homo sapiens) (UniProt O14763). In words: compound enhancement of TRAIL-induced cell killing – NB7 cells plus caspase-8, luminescence, panel, dose response (AID 652002). The note with it: NB7 neuroblastoma +caspase-8, TRAIL sensitization, luminescence viability, NB7+Caspase-8, with TRAIL, run 1; at 12.5 µM (top of the series).

Test [4] shares this target. The test is described as above. The note with it: NB7 neuroblastoma +caspase-8, TRAIL sensitization, luminescence viability, NB7+Caspase-8, with TRAIL, run 2; at 12.5 µM (top of the series).
Test in test [5]: as above
The settings on record: NB7 neuroblastoma +caspase-8, no TRAIL, compound-alone cytotoxicity counter-screen, luminescence viability, NB7+Caspase-8, run 1; at 12.5 µM (top of the series) unless noted.

Test in test [6]: as above
The settings on record: NB7 neuroblastoma +caspase-8, no TRAIL, compound-alone cytotoxicity counter-screen, luminescence viability, NB7+Caspase-8, run 2; at 12.5 µM (top of the series) unless noted.

Sequence of Tumor necrosis factor receptor superfamily member 10B (Homo sapiens) (O14763 whole entry, looked up): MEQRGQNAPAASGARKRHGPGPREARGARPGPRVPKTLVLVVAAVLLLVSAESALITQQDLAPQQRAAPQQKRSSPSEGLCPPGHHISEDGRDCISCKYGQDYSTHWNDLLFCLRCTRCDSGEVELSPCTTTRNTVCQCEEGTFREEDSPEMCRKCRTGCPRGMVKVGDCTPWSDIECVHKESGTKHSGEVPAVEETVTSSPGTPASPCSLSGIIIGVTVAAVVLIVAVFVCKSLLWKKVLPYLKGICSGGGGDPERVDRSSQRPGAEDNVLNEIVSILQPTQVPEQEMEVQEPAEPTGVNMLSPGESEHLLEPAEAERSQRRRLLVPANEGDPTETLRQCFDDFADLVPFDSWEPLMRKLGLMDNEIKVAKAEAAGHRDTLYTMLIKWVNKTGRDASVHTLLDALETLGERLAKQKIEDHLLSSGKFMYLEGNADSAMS

`COc1cccc2cc(-c3nc4ccccc4[nH]3)c(=O)oc12`: the activity in test [1] worked out at 64.5%; in test [2], 61.1%.

As for `COC(=O)c1ccc2c(c1)C(C)(C)C(/C=C/c1ccc(OC)c(OC)c1OC)=[N+]2C`, the activity is 73.8% in test [1] and 68.9% in test [2].

Consider `CCOc1ncccc1C(=O)OCC(=O)Nc1ccc(-c2nc3ccc(C)cc3s2)cc1`, for which the activity in test [1] is 60.9%; in test [2], 67%.

Turning to `C#CC(=O)CC1(CN(Cc2ccccc2)C(=O)OC(C)(C)C)CCCCC1`, the activity is 97.7% in test [1] and 49.4% in test [2]. Moreover, the activity, % sensitization was 78.9% in test [3], 34.5% in test [4], 89.9% in test [5] and 57.8% in test [6].

Consider `CN(C)S(=O)(=O)c1ccc(C(=O)Nc2nnc(SCC(=O)NCC3CCCO3)s2)cc1` (stereo not given), for which the activity in test [1] came out at 49.1%; in test [2], 38.5%. Also, the activity, % sensitization in test [3] was 30%; in test [4], 32.3%; in test [5] it was 4.27%; in test [6] it was 28.4%.

As to `CC(C)c1ccc(NC(=O)Nc2nc(C(N)CCc3ccccc3)cs2)cc1` (stereo not given), the activity worked out at 86.8% in test [1] and 98.2% in test [2].

As to `COc1ccc(C2CC(c3ccc(Br)cc3)=NN2C(=O)CSC2=NN3CCCC(=O)N=C3S2)cc1` (stereo not given), the activity in test [1] was found to be 95.8%; in test [2] it was 90.9%.

On to `O=C(Nc1ccccn1)c1ccc2c(c1)OCCO2`, for which the activity stood at 49.8% in test [1] and 47.5% in test [2].

Turning to `O=C(Nc1ccc2[nH]ccc2c1)c1ccc(F)cc1`, the results for the activity in test [1] and in test [2] were 89.7% and 87%, respectively.

Turning to `Cc1c(P(=S)(c2ccccc2)c2ccccc2)[n+]2ccccc2n1CCc1ccccc1`, the activity in test [1] was 52%; in test [2], 44.7%. The activity, % sensitization in test [3] came out at 3.09%; in test [4], 9.7%; in test [5] it was 3.44%; in test [6] it was 9.46%.

On to `CCc1ccc(-c2ccc(SCC(=O)NCC3CCCO3)nn2)cc1` (stereo not given), for which the activity was determined as 52.9% in test [1] and 62.2% in test [2].

`CC(C)(C)OC(=O)[C@H](Cc1ccccc1)NC(=O)c1[nH]cnc1C(=O)Nc1ccccc1F`: the activity in test [1] turned out to be 54.9%; in test [2], 54.8%. Moreover, the activity, % sensitization in test [3] was 16.8%; in test [4] it was -4.6%; in test [5] it was 6.22%; in test [6], 2.55%.

Consider `Cc1ccc(CSc2nnc(-c3cccnc3)o2)cc1`, for which the figures for the activity in test [1] and in test [2] were 43.5% and 45.6%, respectively.

For the molecule `CCOc1ccc(C(=O)Nc2cc(C)on2)cc1`, the activity in test [1] turned out to be 64.9%; in test [2], 61.7%.

Consider `CCCNC(=O)c1oc2ccc3c(c2c1C)C(=O)CC(C)(C)O3`, for which the results for the activity in test [1] and in test [2] were 66.1% and 68.4%, respectively.

With `CCc1ccc(C(=O)Cn2ncc(Cl)c(Cl)c2=O)cc1`, the activity in test [1] is 99.2%; in test [2], 99.4%.

Turning to `COCCNC(=O)c1cc(-c2ccc(-c3ccccc3)cc2)nc2ccccc12`, the results for the activity in test [1] and in test [2] were 57.7% and 44.5%, respectively. Also, the activity, % sensitization was 36.7% in test [3], 40.6% in test [4], 51% in test [5] and 41.3% in test [6].

With `CC(O)CC(=O)OC[C@]12CC[C@H]3[C@@](C)(CC[C@H]4C(C)(C)CCC[C@]34C)[C@@H]1CC(C1=CC(=O)OC1O)O2` (stereo not given in full), the activity in test [1] was 87.1%; in test [2] it was 93%.

In the case of `O=C(Nc1nnc(/N=C/c2ccco2)s1)c1ccc(F)cc1`, the values for the activity in test [1] and in test [2] were 39.8% and 28.4%, respectively.

With `CCC(C)c1ccc(O)c(NC(=S)NC(=O)c2cccs2)c1` (stereo not given), the activity in test [1] stood at 56.5%; in test [2], 54.3%. Also, the activity, % sensitization in test [3] is 40.5%; in test [4], 49.3%; in test [5], 56.2%; in test [6], 41.9%.

For `Cc1ccc(/C=N/Nc2ccc3ccccc3n2)o1`, the activity in test [1] turned out to be 55.2%; in test [2], 45.1%.

Turning to `C/C(=N\NC(=O)c1ccc(Cl)cc1)c1cccs1`, the activity in test [1] came to 80.1%; in test [2], 81.4%.

As for `c1ccc(-c2nnc3sc(CN4CCC5(CC4)OCCO5)cn23)cc1`, the values for the activity in test [1] and in test [2] were 57.7% and 60.9%, respectively.
